PubChem BioAssay (EPA / NIEHS)
Values joined by “and” are separate entries in the source; they are usually repeats but may differ in a detail not shown here. Equal values may be shown once. Active and inactive are the calls of the source. Rule for the calls: active = hit-call score of the fitted dose curve at least 0.9, where 1 is the maximum; inactive = score below 0.9.

Tested on: not listed separately
Test: ATG_CRE_CIS: Attagene CIS-FACTORIAL HepG2 Assay for human cAMP Responsive Element (CRE) binding protein 3 (AID 2282926)
Details: HepG2 CRE cis-reporter, Attagene multiplexed mRNA; actives raise or lower the signal
How it was run: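 Liver-derived HepG2, transfected with a CRE-containing reporter panel, exposed 24 h; transcript levels sized and quantified by capillary electrophoresis of labelled amplicons; signal changes either way referenced to vehicle.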
For `CC(C)(C)CC(C)(C)c1ccc(O)c(-n2nc3ccccc3n2)c1`, the outcome was “inactive”. With `CCc1ccc(CCOc2ccc(CC3SC(=O)NC3=O)cc2)nc1` (stereo not given) the outcome was “inactive”. For `Oc1cc2ccccc2c2ccccc12`, the outcome was “inactive”. In the case of `CC[C@H](C)[C@@H](C(=O)O)n1sc2ccccc2c1=O`, the outcome is reported as “inactive”. In the case of `CN1CCN(c2ccccc2/C=C2\SCCN(c3ccc(Cl)c(Cl)c3)C2=O)CC1`, the outcome is reported as “inactive”. For `CCc1nn(C2CCCCC2)c2cc(C3(C#N)CCC(C(=O)O)CC3)ccc12` (stereo not given), the outcome was “inactive”. In the case of `CC[C@H](c1ccc(O)cc1)[C@@H](CC)c1ccc(O)cc1`, the outcome is reported as “inactive”. With `N#C[C@@H]1CC(F)(F)CN1C(=O)CNC1CC2CCC(C1)N2c1ncccn1` (stereo not given in full) the outcome was “inactive”. In the case of `OCCC(F)(F)C(F)(F)C(F)(F)C(F)(F)C(F)(F)C(F)(F)C(F)(F)C(F)(F)F`, the AC50 is reported as 26.3 µM (active) and 124 µM (active). With `C[C@@H]1C[C@H]2[C@@H]3CCC4=CC(=O)C=C[C@]4(C)[C@@]3(F)[C@@H](O)C[C@]2(C)[C@@]1(O)C(=O)COP(=O)(O)O` the outcome was “inactive”. In the case of `OC1CCCCC1`, the outcome is reported as “inactive”. With `CC(C)(C)c1cc(C(C)(C)C)c(O)c(C(C)(C)C)c1` the outcome was “inactive”. For `O=C(OCCOCCOC(=O)c1ccccc1)c1ccccc1`, the outcome was “inactive”. With `CCC(C)(C)C1CCC(O)CC1` (stereo not given) the outcome was “inactive”. With `CN1CCC[C@H]1c1cccnc1` the outcome was “inactive”. In the case of `NC(=O)N(O)[C@@H]1C=C[C@H](Oc2cccc(Oc3ccc(F)cc3)c2)C1`, the AC50 is reported as 22.6 µM (active). In the case of `COC(=O)CCCCC(=O)OC`, the outcome is reported as “inactive”. For `CC(O)CO` (stereo not given), the outcome was “inactive”. In the case of `CC(=O)CC(C)(C)O`, the outcome is reported as “inactive”. With `CCCCCCCCOC(=O)CCCCCCCCC(=O)OCCCCCCCC` the outcome was “inactive”.

Target: CCAAT/enhancer-binding protein beta (Homo sapiens) (UniProt P17676)
Sequence (P17676 whole entry, looked up): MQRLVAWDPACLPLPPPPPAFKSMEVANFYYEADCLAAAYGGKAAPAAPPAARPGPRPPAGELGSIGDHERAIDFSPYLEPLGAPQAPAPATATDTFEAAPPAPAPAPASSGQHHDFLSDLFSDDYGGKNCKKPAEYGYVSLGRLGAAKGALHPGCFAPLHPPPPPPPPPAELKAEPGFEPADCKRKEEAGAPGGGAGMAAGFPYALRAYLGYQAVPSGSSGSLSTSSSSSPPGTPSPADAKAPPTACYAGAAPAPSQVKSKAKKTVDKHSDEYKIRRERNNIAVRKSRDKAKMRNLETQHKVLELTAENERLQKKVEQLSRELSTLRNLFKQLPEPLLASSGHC
Test: ATG_C_EBP_CIS: Attagene CIS-FACTORIAL HepG2 Assay for human CCAAT/Enhancer Binding Protein (C/EBP) beta (AID 2282927)
Details: HepG2 Attagene cis-factorial transcription factor reporter; actives raise or lower the signal
How it was run: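 Endogenous C/EBPb-driven reporter transcripts measured in transfected human HepG2 cells at 24 h via RT-PCR and capillary electrophoresis of labelled fragments. Activity fitted in both directions relative to DMSO baseline.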
In the case of `CC(C)(C)CC(C)(C)c1ccc(O)c(-n2nc3ccccc3n2)c1`, the outcome is reported as “inactive”. In the case of `CC(=O)NC1(c2cccc(F)c2)CCN(CC[C@@]2(c3ccc(Cl)c(Cl)c3)CN(c3ccccc3)C(=O)CO2)CC1`, the AC50 is reported as 54.7 µM (active). For `CCc1ccc(CCOc2ccc(CC3SC(=O)NC3=O)cc2)nc1` (stereo not given), the outcome was “inactive”. In the case of `CCOC(=O)CC(O)(CC(=O)OCC)C(=O)OCC`, the outcome is reported as “inactive”. With `Oc1cc2ccccc2c2ccccc12` the outcome was “inactive”. For `CC[C@H](C)[C@@H](C(=O)O)n1sc2ccccc2c1=O`, the outcome was “inactive”. For `CCCCC[C@H](O)CC(=O)CCc1ccc(O)c(OC)c1`, the outcome was “inactive”. In the case of `CN1CCN(c2ccccc2/C=C2\SCCN(c3ccc(Cl)c(Cl)c3)C2=O)CC1`, the outcome is reported as “inactive”. With `Cc1oc(-c2ccccc2)nc1CCOc1ccc(C[C@H](Nc2ccccc2C(=O)c2ccccc2)C(=O)O)cc1` the outcome was “inactive”. With `CCc1nn(C2CCCCC2)c2cc(C3(C#N)CCC(C(=O)O)CC3)ccc12` (stereo not given) the outcome was “inactive”. With `CC[C@H](c1ccc(O)cc1)[C@@H](CC)c1ccc(O)cc1` the outcome was “inactive”. In the case of `N#C[C@@H]1CC(F)(F)CN1C(=O)CNC1CC2CCC(C1)N2c1ncccn1` (stereo not given in full), the outcome is reported as “inactive”. With `CCCCCCCCCCCCc1ccccc1S(=O)(=O)O` the outcome was “inactive”. For `OCCC(F)(F)C(F)(F)C(F)(F)C(F)(F)C(F)(F)C(F)(F)C(F)(F)C(F)(F)F`, the outcome was “inactive”. In the case of `C[C@@H]1C[C@H]2[C@@H]3CCC4=CC(=O)C=C[C@]4(C)[C@@]3(F)[C@@H](O)C[C@]2(C)[C@@]1(O)C(=O)COP(=O)(O)O`, the outcome is reported as “inactive”. With `COCC(C)O` (stereo not given) the outcome was “inactive”. With `OC1CCCCC1` the outcome was “inactive”. For `O=[N+]([O-])c1ccc(O)cc1`, the outcome was “inactive”. With `CC(C)(C)c1cc(C(C)(C)C)c(O)c(C(C)(C)C)c1` the outcome was “inactive”. In the case of `O=C(OCCOCCOC(=O)c1ccccc1)c1ccccc1`, the outcome is reported as “inactive”. With `CCC(C)(C)C1CCC(O)CC1` (stereo not given) the outcome was “inactive”. For `Cc1cc(CCN2CCN(c3nsc4ccccc34)CC2)cc2c1NC(=O)CC2(C)C`, the AC50 was 7.43 µM (active). In the case of `c1ccc2cc3c(ccc4ccccc43)cc2c1`, the outcome is reported as “inactive”. For `CCCOC(=O)c1ccc(O)cc1`, the outcome was “inactive”. With `CN1CCC[C@H]1c1cccnc1` the outcome was “inactive”. In the case of `NC(=O)N(O)[C@@H]1C=C[C@H](Oc2cccc(Oc3ccc(F)cc3)c2)C1`, the outcome is reported as “inactive”. For `COC(=O)CCCCC(=O)OC`, the outcome was “inactive”. With `CC(O)CO` (stereo not given) the outcome was “inactive”. With `O=C(O)Cc1cc(I)c(Oc2cc(I)c(O)c(I)c2)c(I)c1` the AC50 was 29.1 µM (active) and 17.8 µM (active). For `CC(=O)CC(C)(C)O`, the outcome was “inactive”. In the case of `CCN(CC)CCNc1ccc(CNC=O)c2sc3ccc(OC)cc3c(=O)c12`, the AC50 is reported as 0.879 µM (active). With `CCCCC(CC)COC(=O)CCCCC(=O)OCc1ccccc1` (stereo not given) the outcome was “inactive”. In the case of `CC#C[C@]1(O)CC[C@H]2[C@@H]3CCC4=CC(=O)CCC4=C3[C@@H](c3ccc(N(C)C)cc3)C[C@@]21C`, the outcome is reported as “inactive”. With `c1ccc2c(c1)Cc1ccccc1-2` the outcome was “inactive”. With `CCCCCCCCOC(=O)CCCCCCCCC(=O)OCCCCCCCC` the outcome was “inactive”.
